A selection: hits, their analogues and other compounds. The true share with any hit is near 4.6%.
Vaccinia Venus – vaccinia inhibition (Venus reporter); Vaccinia virus Venus reporter expression, fluorescence; Potency, µM (series often up to 36.5 µM), inactives show at the highest dose activity change, negative = inhibition, most hits filed as inhibitors; 330,000 compounds, 0.46% hits; AID 720580; calls by dose curve; tested in A549 cells; also: nearly all actives have a fitted effect of over 30% in size
Lassa entry inh – inhibitors of Lassa virus binding or cell entry. Lassa virus pseudotype entry inhibition, cell reporter. Potency, µM (titrated, usually from 37.9 µM), without a hit: at the top dose activity change, negative = inhibition, actives largely listed as inhibitors. 300,000 compounds, 1.2% hits; calls by dose curve; tested in HEK293 cells; also: nearly all actives have a fitted effect of over 50% in size
Vaccinia mCherry – vaccinia inhibition (mCherry reporter) | Vaccinia virus mCherry reporter infection, fluorescence | Potency, µM (doses to about 36.5 µM), for inactives: top-dose activity change, negative = inhibition, usual class: inhibitors | 310,000 compounds, 0.63% hits; calls by dose curve; tested in A549 cells; also: nearly all actives have a fitted effect of over 35% in size
MARV entry inh – Marburg virus entry inhibition | AID 540276 | Marburg virus pseudotyped entry inhibition, cell reporter | Potency, µM (doses to about 37.8 µM), for the others: at the top dose activity change, negative = inhibition, most hits filed as inhibitors | 300,000 compounds, 1.8% hits; calls by dose curve; tested in HEK293 cells
HCV inhibitor – inhibitors of hepatitis C virus infection; Huh7.5.1 HCVcc-Cre infection, luciferase reporter, 44 h; Potency, µM (doses to about 41.8 µM), inactives show at the highest dose activity change, negative = inhibition, actives largely listed as inhibitors; 340,000 compounds, 3.4% hits; active = well fitted inhibition curve with a large enough effect; inconclusive = small, poorly fitted or top-dose-only effect, or another doubt; inactive = no such curve, though single readings can be large or run the other way
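Luciferase read-out (15 sec integration) after a 15 min room-temperature substrate step quantifies HCVcc-Cre infection. Cells, 1,000 per well, had compound added 4 h post-plating, then virus at ~0.5 moi, and were cultured 44 h.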
* = called active by the depositor; i = inactive; ? = inconclusive; . = no result given; [ ] = dose if it differs, or a comment. % is scaled to controls: 0 for no effect and ±100 for the full control effect; potency is read from the fitted curve at half-maximal effect.

SMILES | Vaccinia Venus | Lassa entry inh | Vaccinia mCherry | MARV entry inh | HCV inhibitor
COC(=O)C1=C(C(=O)OC)[C@@H]2N(CC=C(C)C)c3ccccc3[C@@]23CCC(=O)N(CCc2ccccn2)C3=N1 | . | . | . | 12%[14.2 µM] | .
COc1ccc(-n2nc(C(=O)NCC(=O)NC3CCCCC3)c3ccccc3c2=O)c(OC)c1 | -3% | 13µM* | -15% | ? | 22%
O=C(N/N=C/c1cccnc1)c1cc(-c2ccc(Cl)cc2)nc2ccccc12 | . | . | . | . | -3%
COC(=O)C1CCN(C(=O)C2CCCCC2)CC1 | . | 16% | . | -1% | 5µM*
COc1ccc(OC)c(C2CC(=O)c3c([nH]c(C(=O)OC4CCC(C)CC4)c3C)C2)c1 (stereo unspecified) | ? | -16%[46.1 µM] | -22% | ? | .
COCCCNCCOc1ccc(C(C)(C)c2ccccc2)cc1 | -19% | ? | -23% | 16µM* | 10µM*
COc1ccc(NS(=O)(=O)c2ccc(O)c(NC(=O)c3ccc(S(=O)(=O)N4CCCCCC4)cc3)c2)cc1 | -7% | -4% | -18% | ? | 12%
CCCSc1nc2cc(OC)c(OC)cc2c(=N)n1CCCN1CCOCC1 | ? | ? | ? | 14µM* | 11µM*
COc1ccc(NC(=O)Cn2cnc3c(nc4n3CCCCC4)c2=O)c(OC)c1 | 10% | 0%[46.1 µM] | 4% | . | .
Oc1ccc(C[C@H]2CNCCN2CCCCC2CCCCC2)cc1 | 11µM* | . | ? | . | ?
O=C(c1cnn2c1NC(c1ccco1)CC2C(F)(F)F)N1CCN(c2cccc(Cl)c2)CC1 (stereo unspecified) | ? | 13µM* | . | ? | 10µM*
C=CCN=C1N[C@@H](c2ccccc2)[C@H](C(=O)OC)[C@@H](C)N1CC | . | . | . | -25%[14.2 µM] | .
COCCn1c(-c2ccccc2)csc1=Nc1cccnc1 | -7% | 6%[46.1 µM] | i | ? | 8.9µM*
CCCCNC(=O)COC(=O)c1c2c(nc3ccccc13)/C(=C\c1cccs1)CC2 | ? | ? | -29% | ? | 2.8µM*
O=[N+]([O-])c1ccc(O)c(/C=N/Nc2ncnc3c2cnn3-c2ccccc2)c1 | . | . | . | . | 2.8µM*
O=C(Cn1ccc(NC(=O)OCc2ccccc2)nc1=O)NCCc1c[nH]c2ccccc12 | -9% | . | i | . | 2.8µM*
COc1cc(NC(=O)Nc2ccccc2)c(OC)cc1NC(=O)CN1CCCCC1 | ? | -25% | ? | ? | 11µM*
O=C(NCc1ccco1)c1cc(-c2ccccc2)c(N2CCOCC2)s1 | -26% | -3% | ? | ? | 8.9µM*
COc1ccc(C(=O)NC(NC(=O)c2ccc(OC)cc2)c2ccccc2F)cc1 | -20% | -7% | i | 0%[46.1 µM] | -22%
CCN1/C(=C/c2cc[n+](CCCS(=O)(=O)[O-])c3ccccc23)Sc2ccccc21 | 222% | ? | i | 9%[46.1 µM] | 5%
COc1ccccc1OCCn1cc(C(=O)c2ccco2)c2ccccc21 | -26% | -21% | ? | ? | ?
COc1ccc(/C=N/NC(=O)c2ccncc2)cc1CN1CCOCC1 | -5% | -22% | i | -22%[14.2 µM] | -2%
Cc1ncc([N+](=O)[O-])n1CCO | -21% | 9% | -6% | 13% | 12%
C#CCOCCOCCOCCNc1nc(N2CCOCC2)nc(N2CCN(C(=O)CCCCCCCCCCNC(=O)[C@@H](CCSC)n3cc(CCO)nn3)CC2)n1 | -28% | . | i | . | -28%
Cc1c(Cl)cccc1-n1nnc(-c2nc(-c3ccc4c(c3)OCO4)no2)c1C | -21% | ? | -14% | . | .
SMILES | Vaccinia Venus | Lassa entry inh | Vaccinia mCherry | MARV entry inh | HCV inhibitor
Oc1ccc(/C=N/Nc2cccc3cccnc23)c(O)c1 | -23% | ? | ? | ? | ?
COC(=O)c1c(NC(=O)COC(=O)c2ccc(O)cc2)sc2c1CCCCC2 | -9% | -25%[46.1 µM] | ? | 4%[46.1 µM] | 3.2µM*
O=C(Nc1cccc(Cl)c1)c1ccc(NCCCN2CCOCC2)c([N+](=O)[O-])c1 | ? | ? | -15%[1.46 µM] | 10µM* | 10µM*
O=C1NCCN(Cc2ccc(F)cc2)C1=O | 3% | 17%[46.1 µM] | 0% | . | .
COc1ccc(C(=O)NCC2Cc3cc(F)cc(-c4cncnc4)c3O2)cc1 (stereo unspecified) | -3% | . | i | . | .
COCCCn1c(SCc2ccc(OC)cc2)nc2cc(OC)c(OC)cc2c1=N | . | -6% | . | 9% | ?
Nc1nc(CN2CCN(c3ccccn3)CC2)nc(Nc2ccc(F)cc2)n1 | . | ? | . | 2.6µM* | ?
COc1cc(OC)c2nc(-c3cc4c(c(OC)c3)OCCN(C(=O)CC3NC(=O)c5ccccc53)C4)cc(C)c2c1 (stereo unspecified) | -10% | . | -10% | . | .
Nc1nnc(CCCCc2cccs2)o1 | 10µM* | -12% | i | 9% | -4%
CCN(CC)c1cc2c(cc1F)c(=O)c(S(=O)(=O)c1cccc(C)c1)cn2C | -14% | -2%[46.1 µM] | i | . | .
Cc1nc(Nc2cnc(/C=C/c3cc(C(=O)Nc4cccc(C(F)(F)F)c4)ccc3C)cn2)cc(N2CCNCC2)n1 | 10µM* | . | ? | . | -9%[8.37 µM]
O=C(Cc1csc(Nc2nc(=S)[nH]c3ccccc23)n1)N1CCN(c2cccc(Cl)c2)CC1 | -7% | . | i | ? | 11µM*
COc1ccc(CCNCC(O)Cn2c3ccccc3c3ccccc32)cc1OC (stereo unspecified) | . | . | . | . | 11µM*
COc1ccc2nc3c(cc2c1)c(NC(=O)c1cccs1)nn3CC(C)C | ? | -19% | . | ? | ?
Cc1ccc(S(=O)(=O)N2CCOCC2)cc1C(=O)Nc1nc(-c2ccccn2)cs1 | ? | -29% | ? | ? | ?
OCCN1CCN(Cc2cccc(Oc3ccc(Cl)cc3)c2)CC1 | -17% | -20% | -16% | ? | 11µM*
Cc1cc2cc(CNC(=S)NC3CCCCC3)ccc2[nH]1 | . | ? | . | -14% | 10µM*
CCN(CC)S(=O)(=O)c1ccc(N2CCOCC2)c(NC(=O)COc2ccc(Cl)cc2)c1 | . | . | . | . | 10µM*
N#C/C(=C\c1ccc(-c2ccc(C(=O)O)cc2)o1)c1nc2ccccc2[nH]1 | 13% | ? | -6% | 10µM* | 5%
CCOC(=O)c1c(C)[nH]c(C)c1S(=O)(=O)N1CCCC(C(=O)NCc2ccc(N(C)C)cc2)C1 (stereo unspecified) | -2% | 3%[46.1 µM] | -7% | . | .
Cc1ncc2c(c1CNS(=O)(=O)N(C)C)CCN(C(=O)c1c(F)cccc1F)C2 | 13% | . | -4% | . | .
CCN(CC)C(=O)c1ccc(S(=O)(=O)N2CCC(c3nc4ccccc4s3)CC2)cc1 | ? | ? | -10% | ? | 2.5µM*
CCC/C(=N/Nc1ccc(Cl)cc1)c1cnnc(-c2ccccc2)n1 | . | -11% | . | ? | 14µM*
CCN1/C(=C/c2sc(-c3ccccc3C)c[n+]2C)Sc2ccccc21 | ? | ? | ? | ? | 3.5µM*
CC(C)C1C(c2ccccc2)N(C)C(c2ccccc2)CC1(O)c1ccccc1 (stereo unspecified) | -24% | ? | ? | 15µM* | 13%
Fc1cccc(Nc2ncnc3[nH]ncc23)c1 | . | . | . | . | -7%
O=C(Nc1ccc(Cl)cc1)c1ccc(OCC2CCCO2)cc1 (stereo unspecified) | -13% | ? | -23% | ? | -30%
